# Screening results from PubChem.
# Many of the other results were omitted from the sample, so hits are more common in it than they were.
# SF-1 inh – blocks the human nuclear receptor SF-1; Q13285; CHO-K1 Gal4-SF-1 LBD luciferase reporter; inhibition, % at 10 µM; 65,000 compounds, 0.55% hits; AID 525;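 active = inhibition above the mean inhibition of all tested compounds plus 3 SD, cut at about 48% in these data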;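 also: 0% = SF-1 transfected cells with DMSO and 100% = mock-transfected cells lacking SF-1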
# Target sequence (Q13285 whole entry, looked up, the tested form may be a part): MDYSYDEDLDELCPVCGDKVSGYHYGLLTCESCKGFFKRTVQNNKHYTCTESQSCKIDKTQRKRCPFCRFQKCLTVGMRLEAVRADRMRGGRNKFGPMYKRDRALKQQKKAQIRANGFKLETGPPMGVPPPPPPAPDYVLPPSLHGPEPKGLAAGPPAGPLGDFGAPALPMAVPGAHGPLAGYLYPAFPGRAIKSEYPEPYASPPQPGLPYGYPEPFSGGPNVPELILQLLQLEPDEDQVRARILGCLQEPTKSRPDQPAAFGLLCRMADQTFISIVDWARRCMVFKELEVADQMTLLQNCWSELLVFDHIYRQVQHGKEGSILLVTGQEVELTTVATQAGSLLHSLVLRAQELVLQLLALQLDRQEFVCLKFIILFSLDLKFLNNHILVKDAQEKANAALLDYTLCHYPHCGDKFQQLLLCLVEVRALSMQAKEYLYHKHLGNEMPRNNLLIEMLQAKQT
# * marks the source's active call; other numbers are inactive results.
SMILES,SF-1 inh
COc1ccc(-c2ccc(-c3nnn(CC(C)=O)n3)cc2)cc1,-90
Cc1cc(C)cc(-n2cc3c(=O)n(C)c(=O)n(C)c3c2)c1,-1
COc1ccc(-c2noc(CCCC(=O)O)n2)cc1,57*
CCOC(=O)c1ncn2c1C(=O)OC2(C)C,-8
COc1cc(C(=O)Oc2c(CN3CCOCC3)cc(Cl)c3cccnc23)cc(OC)c1OC,55*
O=C(C1CCCN(S(=O)(=O)c2ccccc2)C1)N1CCCc2ccccc21 (stereo not given),5
Cn1c(-c2ccc(Br)o2)nc2ccccc21,-76
Cc1nc2c(cc(Oc3ccc(S(=O)(=O)N4CCOCC4)cn3)c3ccsc32)s1,-53
CN(C)C=Nc1ncc2c([nH]c3ccccc32)c1C#N,-16
O=S(=O)(NCc1cn2ccsc2n1)c1ccc(Oc2ccccc2)cc1,52*
CC(C(=O)NC1CCCC1)N(C(=O)c1snc(C(N)=O)c1N)c1ccc2c(c1)OCCO2 (stereo not given),-7
CCN1C(=O)CC(C(=O)NC)SC1=Nc1cc(Cl)c(O)c(Cl)c1 (stereo not given),10
COCCn1c(C)cc(C(=O)COC(=O)c2ccc3ncsc3c2)c1C,-52
CCOC(=O)c1sc(Nc2nc3c(OC)cccc3s2)nc1C,-64
CCOC(=O)C1CCN(C(=O)c2ccc(Cl)c(S(=O)(=O)N3CCOCC3)c2)CC1,-4
CS(=O)(=O)N1CCC(C(=O)NCc2ccco2)CC1,10
O=C(NCCSc1ccccc1)c1cccnc1,-62
O=c1[nH]c2ccccc2nc1-c1cccs1,-54
CCOC(=O)N1CCC(NC(=O)C2CCCN(Cc3nc(-c4cccc(Cl)c4)oc3C)C2)CC1 (stereo not given),58*
Cn1c(N)c(C(=O)CSc2nc3ccccc3n2-c2ccccc2)c(=O)n(C)c1=O,-13
Cc1nnc(Sc2nc(Sc3nnc(C)s3)nc(N3CCN(C)CC3)n2)s1,96*
COC(=O)CCc1c(C)nn(-c2ccccc2)c1C,-9
Cn1c(SCC(=O)Nc2ccc3c(c2)OCCO3)nnc1-c1ccco1,-16
O=C(NC1CC1)C1CC(=O)N(C2CCCCC2)C1 (stereo not given),-2
Cc1c(Cl)cccc1NC(=O)NC1CCCCC1,-29
SMILES,SF-1 inh
CC1CCN(c2nc3ccc(C(=O)O)cc3s2)CC1,94*
O=C(O)c1cccc(COc2ccccc2Cl)c1,94*
OC1CCCCC1Sc1nc2ccccc2s1 (stereo not given),-59
COC(=O)c1cc(Br)c(=O)n(Cc2ccc3c(c2)OCO3)c1,-12
Cc1cccc(NC(=O)c2cc3ccccc3o2)c1,-90
COc1ccc(-c2cc(C(=O)O)c(C)o2)cc1OC,51*
CCOC(=O)C1CCN(S(=O)(=O)c2ccc(-c3nc4ccccc4s3)s2)CC1,-68
CCOc1ccc(-c2cc(CCCC(=O)NCCCOC)no2)cc1,58*
O=c1c2ccccc2nc2c3ccccc3c(N3CCOCC3)nn12,-8
COc1ccc(OC)c(C(=O)CSc2nc3c(c(=O)n(C)c(=O)n3C)n2C(C)C)c1,9
CC(=O)/C=C(\C)Nc1ccc(-c2cnc(-c3ccccc3)o2)cc1,-57
CC(=O)c1sc(NC(=O)C2(F)C(F)(F)C(F)(F)C(F)(F)C(F)(F)C2(F)F)nc1C,93*
O=C1CCCC2=C1C(c1ccco1)Nc1ccc3ccccc3c12 (stereo not given),4
Cc1cnc(C(=O)Nc2nnc(C(C)C)s2)cn1,-68
O=C(CN1CCN(c2ccccn2)CC1)Nc1cccc(C(F)(F)F)c1,16
COc1ccc(C(=O)CSc2nc3nc(C)cc(C)n3n2)cc1OC,4
COc1ccc(OC)c(S(N)(=O)=O)c1,-13
CCOCCCNC(=O)CCS(=O)(=O)Cc1ccc(C)cc1,18
CC(=O)NCCc1nc2ccccc2n1Cc1ccccc1,32
CC(C)CNC(=O)CN(C1CCCCC1)S(=O)(=O)c1ccccc1,15
c1ccc(-c2nc3ccccc3s2)nc1,-60
COc1cccc(-c2cc(C(=O)NCCN3CCOCC3)no2)c1,1
O=C(Cc1ccc(Cl)cc1)Nc1ccc(N2CCN(C(=O)c3ccco3)CC2)cc1,10
O=C1c2ccccc2C(=O)N1CCCn1nnc(-c2ccc(N3CCOCC3)cc2)n1,-3
CNC(=O)NC(=O)COC(=O)CCCOc1ccc(OC)cc1,9
SMILES,SF-1 inh
CC(=O)N1CCc2cc3nc(C)cc(C)c3cc21,0
COC(=O)/C(=C1/Oc2cc(C)oc(=O)c2S1)C(F)(F)F,96*
CN(C)CC(C(=O)c1ccccc1)c1ccccc1 (stereo not given),68*
Cc1ccc(S(=O)(=O)Nc2nc(C)cc(NCCN)n2)cc1,-8
Cc1c(NC(=O)CCC2CCCCC2)c(=O)n(-c2ccccc2)n1C,-10
Cc1c(C(=O)Nc2ccccn2)oc2ccccc12,-69
COc1cccc(CN(Cc2cccnc2)S(=O)(=O)c2ccc(-n3cnnn3)c(C)c2)c1,4
CCCCC1CCC(c2nc(-c3ccccn3)no2)CC1 (stereo not given),-52
CCN(CC)S(=O)(=O)c1ccc(C(=O)NCc2n[nH]c(=S)n2Cc2ccccc2)cc1,4
Cc1cc(C)n(-c2nc(NC(C)(C)C)nc(NC(C)(C)C)n2)n1,53*
CC(=O)OC1CC2(C)C(=O)CCC2C2CCc3cc(O)ccc3C12 (stereo not given),8
CCOC(=O)c1oc2ccc(S(=O)(=O)Nc3ccc4c(c3)n(C)c(=O)n4C)cc2c1C,57*
CC1CCCCN1CCNC(=O)CN1C(=O)COc2ccccc21 (stereo not given),7
O=C(Cn1c(=O)sc2ccccc21)NCCOc1ccccc1F,-10
CCOC(=O)c1c(C)[nH]c(C)c1C(=O)COC(=O)CCOc1ccccc1OC,-2
Cc1nn(Cc2c(Cl)cccc2Cl)c(C)c1NC(=O)c1cc(C(C)C)on1,-19
Cc1ccc2cccc(OC(=O)c3ccc4c(c3)OCCO4)c2n1,-12
O=c1[nH]cnc2c1N1CCC2CC1,2
CCCc1noc(-c2ccc(-c3ccccc3)cc2)n1,-55
Cc1cc(C)n2c3c(c(C#N)c2n1)CCCC3,-23
CC1CN(c2oc(Cc3cccc4ccccc34)nc2C#N)CC(C)O1 (stereo not given),14
O=C(NCC1CCCO1)c1cccc(-n2cnnn2)c1 (stereo not given),12
CC1CCc2nc(NC(=O)Cc3cccs3)sc2C1 (stereo not given),-63
COC(=O)NCc1ccc(S(=O)(=O)N2CCOCC2)cc1,-7
CCc1c(C#N)c(N)nc(SCC(=O)OCc2ccccc2)c1C#N,-2
SMILES,SF-1 inh
O=c1c2ccccc2nnn1CSc1ccc2c(c1)OCCO2,-77
Cc1ccc2c(COC(=O)C3=COCCO3)cc(=O)oc2c1,-67
O=C(OCc1nc2ccccc2s1)C1CCN(C2=NS(=O)(=O)c3ccccc32)CC1,-53
O=C(/C=C\Nc1cccc(F)c1)c1ccc2c(c1)OCO2,58*
CCOC(=O)C1CCN(C(=O)CC(NS(=O)(=O)c2ccc(OC)cc2)C(C)C)CC1 (stereo not given),-2
CCOC(=O)C1CCN(c2ncnc3c2cnn3-c2ccc(Cl)cc2)CC1,56*
C=CCNc1ncnc2c1cnn2-c1ccc(Cl)cc1,-50
Cc1cccc(-n2ncc3c(NCc4ccccc4)ncnc32)c1,-82
CCCCc1cc(O)c(CCCC)c(O)c1,-35
